# Experimental data from PubChem BioAssay (EPA / NIEHS).
# Results filed as inconclusive are left out. Active and inactive are the calls of the source. Rule for the calls: active = hit-call score of the fitted dose curve at least 0.9, where 1 is the maximum; inconclusive = response in the unintended direction; inactive = score below 0.9.
# Target: Glycogen synthase kinase-3 beta (Homo sapiens) (UniProt P49841)
# Test: NVS_ENZ_hGSK3b: NovaScreen (NVS) Enzymatic Assay for human Glycogen Synthase Kinase-3 beta (GSK3b) (AID 2283165)
# Summary of the method: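 Recombinant enzyme with specific fluorescent substrate, 1 h, product separated by electrophoretic mobility shift. Primary duplicate screen at 25 uM; actives (e.g. 30% inhibition) followed in singleton concentration-response to 50 uM. Signal loss fitted versus DMSO.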
# Sequence of Glycogen synthase kinase-3 beta (Homo sapiens) (P49841 whole entry, looked up): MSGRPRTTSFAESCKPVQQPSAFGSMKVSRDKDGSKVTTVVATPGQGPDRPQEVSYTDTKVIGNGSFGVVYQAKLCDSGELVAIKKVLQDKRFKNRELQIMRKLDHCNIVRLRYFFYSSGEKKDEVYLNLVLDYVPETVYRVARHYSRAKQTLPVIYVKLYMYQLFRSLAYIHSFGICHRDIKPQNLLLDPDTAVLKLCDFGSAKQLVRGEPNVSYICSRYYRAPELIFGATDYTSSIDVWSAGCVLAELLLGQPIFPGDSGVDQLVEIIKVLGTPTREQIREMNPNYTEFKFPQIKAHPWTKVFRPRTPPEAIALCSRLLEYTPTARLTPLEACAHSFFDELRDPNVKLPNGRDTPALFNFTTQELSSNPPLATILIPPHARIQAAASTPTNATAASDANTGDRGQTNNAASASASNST
Compound,outcome,AC50
CCN(C(=O)c1cc(C)cc(OC[C@H](C)Nc2ccncc2)c1)C(C)C,inactive,–
Nc1nc2ncc(CNc3ccc(C(=O)N[C@@H](CCC(=O)O)C(=O)O)cc3)nc2c(=O)[nH]1,–,41.1 µM (active)
CCCCCCCCO,inactive,–
CC(C)=CCCC(C)=CC=O,inactive,–
CN(C)c1ccc(Cc2ccc(N(C)C)cc2)cc1,inactive,–
Cc1ccc(S(=O)(=O)O)cc1C,inactive,–
COc1cccc(-c2ccc(/C=C\CN3CCCCCC3)cc2Cl)c1,inactive,–
CC1(C)C(=O)N(Br)C(=O)N1Br,inactive,–
CC(C)=CCCC(C)CCO (stereo unspecified),inactive,–
CC(C)=CCC/C(C)=C/CO,inactive,–
Clc1nc(Cl)c(Cl)c(Cl)c1Cl,inactive,–
CC[C@H](C)C(=O)O[C@H]1C[C@@H](C)C=C2C=C[C@H](C)[C@H](CC[C@@H]3C[C@@H](O)CC(=O)O3)[C@H]21,inactive,–
CCOC(=O)COc1ccc2c(c1)CC(NCC(O)c1cccc(Cl)c1)CC2 (stereo unspecified),inactive,–

# Target: human Insulin Receptor (InsR), INSR (gene 3643) (UniProt P06213)
# Test: NVS_ENZ_hInsR: NovaScreen (NVS) Enzymatic Assay for human Insulin Receptor (InsR) (AID 2283168)
# Summary of the method: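 Fluorescent substrate phosphorylation by recombinant kinase, product resolved by electrophoretic mobility shift, read 1 h after dosing. Screened in duplicate at 25 uM; hits (e.g., 30% inhibition) run in concentration-response to 50 uM; DMSO as baseline.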
# Sequence of human Insulin Receptor (InsR), INSR (gene 3643) (P06213 whole entry, looked up): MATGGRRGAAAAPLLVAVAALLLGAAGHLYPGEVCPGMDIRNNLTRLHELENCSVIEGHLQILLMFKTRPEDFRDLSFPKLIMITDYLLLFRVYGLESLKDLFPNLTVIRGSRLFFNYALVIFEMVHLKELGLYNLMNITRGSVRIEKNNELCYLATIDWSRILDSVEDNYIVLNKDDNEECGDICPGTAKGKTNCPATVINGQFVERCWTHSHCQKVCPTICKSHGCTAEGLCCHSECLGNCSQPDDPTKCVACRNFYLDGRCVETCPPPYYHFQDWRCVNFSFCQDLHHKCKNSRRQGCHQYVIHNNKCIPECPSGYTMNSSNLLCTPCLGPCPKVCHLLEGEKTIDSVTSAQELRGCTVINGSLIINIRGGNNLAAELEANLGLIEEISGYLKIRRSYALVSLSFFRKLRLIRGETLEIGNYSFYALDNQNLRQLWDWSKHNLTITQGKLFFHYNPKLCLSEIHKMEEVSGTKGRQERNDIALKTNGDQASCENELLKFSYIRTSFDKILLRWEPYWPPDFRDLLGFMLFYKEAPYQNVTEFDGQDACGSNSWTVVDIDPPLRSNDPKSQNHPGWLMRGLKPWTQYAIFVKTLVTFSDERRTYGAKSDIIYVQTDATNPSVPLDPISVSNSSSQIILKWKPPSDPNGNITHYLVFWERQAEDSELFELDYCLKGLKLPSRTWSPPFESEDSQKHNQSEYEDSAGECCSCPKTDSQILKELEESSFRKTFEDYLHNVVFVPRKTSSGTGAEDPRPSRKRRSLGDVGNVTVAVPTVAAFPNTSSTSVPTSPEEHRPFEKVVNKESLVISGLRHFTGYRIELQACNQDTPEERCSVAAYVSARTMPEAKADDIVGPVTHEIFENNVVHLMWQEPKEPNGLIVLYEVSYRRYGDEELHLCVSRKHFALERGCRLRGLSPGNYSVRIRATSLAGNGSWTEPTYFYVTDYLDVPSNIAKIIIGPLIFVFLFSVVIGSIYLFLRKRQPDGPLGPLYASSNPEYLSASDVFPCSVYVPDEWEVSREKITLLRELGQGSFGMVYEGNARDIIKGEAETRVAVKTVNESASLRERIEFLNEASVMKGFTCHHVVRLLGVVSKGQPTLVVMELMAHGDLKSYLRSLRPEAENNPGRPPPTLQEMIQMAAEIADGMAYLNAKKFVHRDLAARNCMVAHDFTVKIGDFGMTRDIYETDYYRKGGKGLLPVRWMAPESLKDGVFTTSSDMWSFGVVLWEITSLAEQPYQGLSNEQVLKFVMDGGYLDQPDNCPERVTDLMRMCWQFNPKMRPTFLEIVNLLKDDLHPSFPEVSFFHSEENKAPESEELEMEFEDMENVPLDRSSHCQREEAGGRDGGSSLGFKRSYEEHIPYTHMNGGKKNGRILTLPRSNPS
row,Compound,outcome
1,COCCOCCOCCOC,inactive
2,CC[C@H]1OC(=O)[C@H](C)[C@@H](O[C@H]2C[C@@](C)(OC)[C@@H](O)[C@H](C)O2)[C@H](C)[C@@H](O[C@@H]2O[C@H](C)C[C@H](N(C)C)[C@H]2O)[C@](C)(O)C[C@@H](C)C(=O)[C@H](C)[C@@H](O)[C@]1(C)O,inactive
3,Clc1nc(Cl)c(Cl)c(Cl)c1Cl,inactive

# Target: human LYN Proto-Oncogene, Src family Tyrosine Kinase (LynA), LYN (gene 4067) (UniProt P07948)
# Test: NVS_ENZ_hLynA: NovaScreen (NVS) Enzymatic Assay for human LYN Proto-Oncogene, Src family Tyrosine Kinase (LynA) (AID 2283173)
# Summary of the method: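 Recombinant kinase with fluorescent substrate; product separated from substrate by electrophoretic mobility shift and read 1 h after dosing. Duplicate screen at 25 uM, then concentration-response up to 50 uM; activity scored as signal loss against DMSO.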
# Sequence of human LYN Proto-Oncogene, Src family Tyrosine Kinase (LynA), LYN (gene 4067) (P07948 whole entry, looked up): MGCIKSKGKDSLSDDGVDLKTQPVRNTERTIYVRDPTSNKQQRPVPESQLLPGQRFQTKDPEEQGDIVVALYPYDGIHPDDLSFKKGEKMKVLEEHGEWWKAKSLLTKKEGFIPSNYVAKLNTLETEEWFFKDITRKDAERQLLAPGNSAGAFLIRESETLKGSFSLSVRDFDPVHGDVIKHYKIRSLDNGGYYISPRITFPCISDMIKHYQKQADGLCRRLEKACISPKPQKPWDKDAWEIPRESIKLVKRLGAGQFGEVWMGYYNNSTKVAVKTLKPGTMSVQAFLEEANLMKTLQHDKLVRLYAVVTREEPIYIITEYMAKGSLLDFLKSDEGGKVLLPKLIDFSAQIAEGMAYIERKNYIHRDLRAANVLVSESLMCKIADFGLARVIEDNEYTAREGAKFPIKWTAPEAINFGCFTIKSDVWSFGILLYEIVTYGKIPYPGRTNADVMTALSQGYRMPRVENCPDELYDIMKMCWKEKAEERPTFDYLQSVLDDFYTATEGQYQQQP
row,Compound,outcome
1,O=C(O)c1cccc(Oc2ccccc2)c1,inactive
2,NC(=O)NO,inactive
3,CC(C)c1cccc(C(C)C)c1N1C(=O)c2ccc(O)cc2C1=O,inactive
4,CC(C)CC(C)(O)C#CC(C)(O)CC(C)C (stereo unspecified),inactive
5,CC(C)CCCCCCCOC(=O)CCCCC(=O)OCCCCCCCC(C)C,inactive
